Measurements: the supplement of paper PMC6555819

Experiments:
Test in all cases: PBM binding z-score (relative to random genomic background probes); higher = stronger binding; sequences stand for … in GC…GCGATTGACAGCGTAGAATGAAGG
[1] = test system: FXR:RXRa (NR concentration 270 nM, RXRa partner concentration 90 nM)
Outline: (§1)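 Custom Agilent 4×180K protein-binding microarrays carried double-stranded probes, each with a 34-nt variable region. These regions held direct-repeat seeds, single-nucleotide variants, half-site ablations and random human genomic background sequences. Ligand-free nuclear receptor dimers were incubated on the arrays for 1 h, antibodies against each partner (one per run) detected binding, and scanned fluorescence was regression-normalized. Binding z-scores take the random background probes as reference.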

[2] = test system: LXRa:RXRa (NR concentration 270 nM, RXRa partner concentration 90 nM)
Outline: as §1

[3] = test system: LXRa homodimer (NR concentration 270 nM)
Outline: as §1

[4] = test system: LXRb:RXRa (NR concentration 270 nM, RXRa partner concentration 90 nM)
Outline: as §1

[5] = test system: LXRb homodimer (NR concentration 270 nM)
Outline: as §1

[6] = test system: PPARa:RXRa (NR concentration 270 nM, RXRa partner concentration 90 nM)
Outline: as §1

[7] = test system: PPARg:RXRa (NR concentration 180 nM, RXRa partner concentration 90 nM)
Outline: as §1

[8] = test system: PPARg:RXRa 270nM:90nM, anti-RXR (NR concentration 270 nM, RXRa partner concentration 90 nM)
Outline: as §1

[9] = test system: PPARg:RXRa 30nM:10nM, anti-RXR (NR concentration 30 nM, RXRa partner concentration 10 nM)
Outline: as §1

[10] = test system: PPARg:RXRa 90nM:30nM, anti-RXR (NR concentration 90 nM, RXRa partner concentration 30 nM)
Outline: as §1

Row | Sequence | PBM binding z-score [1] | PBM binding z-score [2] | PBM binding z-score [3] | PBM binding z-score [4] | PBM binding z-score [5] | PBM binding z-score [6] | PBM binding z-score [7] | PBM binding z-score [8] | PBM binding z-score [9] | PBM binding z-score [10]
1 | CGTAGTTGGTCAGGAGGTCACACACCGGATATGA | 3.37 | 3.49 | 2.03 | 3.36 | 0.65 | 4.17 | 2.96 | 4.01 | 1.36 | 3.36
2 | ACAGACAGGTGAGTGAAGGTATCTCAGCTGGACG | -0.3 | -0.499 | -0.504 | -0.625 | -0.39 | 0.116 | 0.581 | -0.119 | 0.319 | -0.0281
3 | CCTTACGGGTCACTCCCGGTTATAGCATCGGAGT | 4.78 | 7.33 | 2 | 4.66 | 0.279 | 4.23 | 2.63 | 3.52 | 0.522 | 2.33
4 | ACTAGTAGTTGAGACGAGGGCAACCGATAGGTTG | 0.415 | 0.0058 | -0.401 | -0.109 | -0.494 | 0.237 | 0.537 | -0.227 | -0.398 | -0.329
5 | TCTCGGAGGACACGAAAGGTCAGAGCCCGACATC | 2.84 | 3.75 | 3.31 | 3 | -0.257 | 3.36 | 1.57 | 2.78 | 2.36 | 2.59
6 | CAAACTAGCTCAAGAGGTCAAAGTCCGCTTCCCG | 4.69 | 5.44 | 5.42 | 5.16 | 1.67 | 5.04 | 1.65 | 3.87 | 1.52 | 2.88
7 | TCATATAGGTAATACATGTGAAAGTCGGCATCTA | 0.838 | 1.1 | 0.394 | 0.937 | 0.272 | 1.43 | 1.42 | 2.35 | 3.69 | 3.13
8 | ATATGTAGGTTAAGGGACATTCAGGTTGGTTCGC | 0.93 | 1.06 | 0.514 | 0.945 | 0.703 | 3.79 | 6.5 | 6.51 | 4.44 | 6.65
9 | TCTCGGAGGACACGAAGTTCAGAGCTTTCCAGAG | 0.621 | 0.0816 | -0.00666 | 0.0852 | -0.97 | 0.472 | -0.146 | 1.2 | 2.18 | 1.76
10 | CCTAGTTGGTTAAGGTCACACACGCTATAGGTAC | 4.71 | 4.56 | 2.6 | 4.3 | 1.42 | 4.33 | 2.68 | 3.2 | 1.24 | 2.39
11 | CCGACTGGGGCAAAGGTTACCTTACTCAGTACGA | 1.37 | 1.71 | -0.345 | 1.98 | -1.42 | 5.37 | 10.6 | 9.12 | 7.96 | 9.81
12 | CGAATTAGGTCATTGACAGGACAGTGAATAGTAA | 4.67 | 3.39 | 0.61 | 2.55 | 0.269 | 4.89 | 6.83 | 6.02 | 3.62 | 5.68
13 | CGTCCAAGGACAAAGGTCAGTGAAGAGATGACGG | 3.18 | 3.25 | 1 | 2.85 | -0.0848 | 4.56 | 5.79 | 5.86 | 3.8 | 5.51
14 | TCTAGTTGGTCAGGGAGGTCACACACGACGGGTA | 3.15 | 3.3 | 2.44 | 3.24 | 1.66 | 3.72 | 2.28 | 3.13 | 3.27 | 3.23
15 | CAAACTAGGTCACCGGAAGGTCAAAGTCCGCATG | 6.27 | 6.15 | 5.16 | 5.46 | 1.59 | 6.16 | 9.5 | 7.87 | 5.79 | 7.49
16 | TCTCGGAGGACCCGAAGGTCAGAGCTTTCCAGAG | 0.805 | 0.637 | -0.12 | 0.902 | -1.45 | 1.69 | 0.0649 | 1.18 | 1.64 | 1.63
17 | TCGAGTAGGTTAGTCGGGGCATTGAGCCAACATA | -0.211 | -0.326 | -0.78 | 0.048 | -1.23 | 0.416 | -0.175 | 0.835 | 1 | 0.777
18 | ATCTCTAGGTAAAGATAGTCCAGTGAATGCAAAT | 0.226 | 0.368 | -0.00685 | -0.0224 | 0.398 | -0.051 | 0.458 | 0.219 | 0.157 | 0.0539
19 | GCTGCTAGGTCAACTGATGGTCAGCTTAAGCTCG | 4.41 | 3.13 | 0.215 | 2.09 | 0.173 | 3.5 | 2.44 | 2.97 | 0.312 | 2.07
20 | ACAGACAGGTGAGTGAAGATAACTCAGCTGGACG | -0.343 | -0.53 | -0.558 | -0.776 | -0.749 | -0.453 | 0.887 | -0.267 | 0.137 | -0.0703
21 | AGAATGAGCTTATTAAGATCAGGGAATTGCGGTC | -0.612 | -0.88 | -0.374 | -0.82 | -0.756 | -0.52 | 0.00552 | -0.444 | -0.148 | -0.365
22 | TCTCTGAGGACACGAAGGTCAGAGCTTTCCAGAG | 2.1 | 1.06 | 0.117 | 0.798 | -0.338 | 2 | 0.595 | 2.08 | 2.59 | 2.22
23 | ACAGACAGGTGAGTGAAGGTAACTAAGCTGGACG | 0.105 | -0.0477 | -0.437 | -0.48 | -0.463 | 0.107 | 0.457 | -0.0366 | -0.0843 | -0.406
24 | AATCAAAGTTCATCTAGGTAACGTAAGATATGCT | 6.64 | 6.2 | 7.11 | 4.15 | 2.37 | 4.75 | 4.35 | 4.25 | 2.04 | 3.19
